Sampled rows, rich in hits. Any-hit rate of the full collection: about 3.9%.
TGFb SMAD3 inh – qHTS for Inhibitors of TGF-b. HepG2 CAGA-GFP TGF-b/SMAD3 reporter, GFP fluorescence, 18 h; TGF-beta stimulated, 500 pg/mL final. Potency, µM (titrated, usually from 46.1 µM), inactives show at the top dose activity, negative = inhibition, usual class: inhibitors. 1.2% of 410,000 active. AID 588855, 2011; also: % is scaled to controls: 0 for no effect and ±100 for the full control effect; nearly all actives have a fitted effect of over 65% in size
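Read-out: total well GFP (ex488/em500-530) summed from mean per-cell fluorescence. Cells: HEPG2 CAGA-GFP, 1% FBS DMEM, 18 h at 37 degrees C with 500 pg/mL final TGF-beta. Unstimulated wells served as the full-inhibition control; stimulated DMSO wells = 0%.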
HT1080NT lethal – qHTS for induction of synthetic lethality in tumor cells producing 2HG: qHTS for the HT-1080-NT fibrosarcoma cell line. HT-1080-NT fibrosarcoma viability, CellTiter-Glo ATP luminescence, 48 h. Potency, µM (top dose mostly 46.1 µM), for the others: at the top dose activity, negative = less viability, usual class: cytotoxic. 1.6% of 360,000 active. AID 686970, 2013;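 also: NT is the 2HG producing partner of a matched IDH1 knockdown line; 0% = DMSO-treated cells and -100% = media-only wells without cells; nearly all actives have a fitted effect of over 55% in size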
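Read-out is CellTiter-Glo luminescence after 10 minutes at room temperature, following 48 hours' compound treatment of HT-1080-NT cells (750 cells/well, RPMI, 5% FBS, 37 degrees C).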
ATXN viability – Viability Counterscreen for Primary qHTS for Inhibitors of ATXN expression; S2 cells (HEK-293 line with an ATXN2-luciferase reporter) viability, CellTiter-Fluor protease fluorescence, 24 h; Potency, µM (highest dose often 56.7 µM), hits mostly cytotoxic; 0.49% of 400,000 active; also: nearly all actives have a fitted effect of over 40% in size
ATXN2 expr inh – Primary qHTS for Inhibitors of ATXN expression; HEK-293 ATXN2-luciferase reporter, luminescence, 24 h; Potency, µM (series often up to 57 µM), inactives show at the top dose activity change, negative = inhibition, most hits filed as inhibitors; 0.72% of 360,000 active; also: % is scaled to controls: 0 for no effect and ±100 for the full control effect; nearly all actives have a fitted effect of over 55% in size
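qHTS (up to 57 uM final) was run with 24 h compound exposure of reporter cells at 37 °C. Each well was multiplexed: SteadyGlo luminescence measured ATXN2-luciferase expression after a fluorogenic Gly-Phe-AFC viability readout (25 uM final).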
HT1080 IDH1KD tx – qHTS for induction of synthetic lethality in tumor cells producing 2HG: qHTS for the HT-1080-IDH1KD cell line; HT-1080 IDH1 knockdown viability, ATP luminescence, 48 h; Potency, µM (series often up to 46.1 µM), inactives show at the highest dose activity, negative = toxicity, most hits filed as cytotoxic; 2% of 360,000 active;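 also: 0% = DMSO wells and -100% = cell-free medium wells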
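Using the IDH1-knockdown HT-1080 line run in the same batch and compound series as the NT line, viability after 48 h at 37 °C was determined by CellTiter-Glo luminescence and expressed as % activity.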
HepG2 tox-1 – qHTS for Inhibitors of TGF-b: Cytotox Counterscreen; HepG2 CAGA-GFP viability, ATP luminescence, 18 h; Potency, µM (series often up to 46.1 µM), inactives show at the highest dose activity change, negative = cytotoxicity, hits mostly cytotoxic; 0.76% of 410,000 active
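CellTiter-Glo luminescence gave cytotoxicity after 18 hours at 37 degrees C. The cells were HepG2 CAGA-GFP in 1% FBS DMEM, stimulated with 500 pg/mL TGF-beta after compound addition. %Activity was normalised to no-cell wells (complete cell-killing) and DMSO (no toxicity), and curves were fitted and classified.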
TGFb CAGA inh – qHTS for Inhibitors of TGF-b: Confirmation of Cherry Picks | HepG2 CAGA-GFP TGF-b reporter, GFP fluorescence, 18 h; cells stimulated with TGF-beta, 500 pg/mL | 63% of 1,600 active | shares compounds with TGFb SMAD3 inh | AID 720534, 2013 | Potency, µM (top dose mostly 46.1 µM), without a hit: at the top dose activity, negative = inhibition, hits mostly inhibitors; also: % is scaled to controls: 0 for no effect and ±100 for the full control effect; nearly all actives have a fitted effect of over 65% in size
HepG2 tox-2 – qHTS for Inhibitors of TGF-b: Cytotox Counterscreen for Cherry Picks; shares compounds with TGFb SMAD3 inh; 27% of 1,600 active; Potency, µM (titrated, usually from 46.1 µM), for the others: at the top dose activity, negative = cytotoxicity, most hits filed as inhibitors; HepG2 CAGA-GFP viability, ATP luminescence, 18 h; cells stimulated with TGF-beta, 500 pg/mL; also: % is scaled to controls: 0 for no effect and ±100 for the full control effect; nearly all actives have a fitted effect of over 70% in size
CCL64 TGFb inh – qHTS for Inhibitors of TGF-b: CCL64 Cells Orthogonal Assay for Cherry Picks | shares compounds with TGFb SMAD3 inh | CCL64 CAGA-GFP reporter, TGF-b stimulated, GFP fluorescence, 18 h | Potency, µM (doses to about 46.1 µM), inactives show at the highest dose activity, negative = inhibition, most hits filed as inhibitors | 41% of 1,600 active | AID 720536, 2013; also: nearly all actives have a fitted effect of over 65% in size
TGFb COP inh – qHTS for Inhibitors of TGF-b: Hit Validation in HepG2 Cells using COP promoter. AID 720537, 2013. shares compounds with TGFb SMAD3 inh. Potency, µM (titrated, usually from 46.1 µM), for the others: top-dose activity, negative = inhibition, hits mostly inhibitors. HepG2 COP-GFP TGF-b reporter, GFP fluorescence, 18 h; cells stimulated by added recombinant TGF-beta. 3% of 1,600 active; also: nearly all actives have a fitted effect of over 70% in size
Starred values were filed as active, the others as inactive. Calls follow the shape of the dose curve; as a rule, active = well fitted curve in the direction sought with a large enough effect; inconclusive = small, poorly fitted or top-dose-only effect, or another doubt; inactive = no such curve, though single readings can be large; an effect the other way counts as inactive or inconclusive. Potency is read from the fitted curve at half-maximal effect.

Screening Fc1ccc(CCNC(=S)Nc2ccc(F)cc2)cc1 returned TGFb SMAD3 inh 22%, HT1080NT lethal 3%, ATXN viability inactive, ATXN2 expr inh 25%, HT1080 IDH1KD tx 3% and HepG2 tox-1 -3%.
CC(=O)NCC(=O)NCC1Cc2cc(C)cc(-c3ccccn3)c2O1 (stereo unspecified) was read as ATXN viability inactive.
`COc1ccc(-c2nn(C)c3sc(C(=O)NCCN(C)C)cc23)cc1OC` gave TGFb SMAD3 inh 12%, HT1080NT lethal -11%, ATXN viability inconclusive, ATXN2 expr inh inconclusive, HT1080 IDH1KD tx -7% and HepG2 tox-1 -16%.
For CN(C)c1ncnc2c1nnn2C1OC(CO)C(O)C1O (stereo unspecified) the results were TGFb SMAD3 inh 0.56µM*, HT1080NT lethal 0.58µM*, ATXN viability inconclusive, HT1080 IDH1KD tx 0.46µM*, HepG2 tox-1 -68%, TGFb CAGA inh 2.1µM*, HepG2 tox-2 inconclusive, CCL64 TGFb inh inconclusive and TGFb COP inh 20%.
Cc1ccc(NC(=S)NCc2ccccc2)cc1S(=O)(=O)N1CCCCC1 was read as TGFb SMAD3 inh 16µM*, HT1080NT lethal -10%, ATXN viability inconclusive, HT1080 IDH1KD tx -8%, HepG2 tox-1 -24%, TGFb CAGA inh 23µM*, HepG2 tox-2 inconclusive, CCL64 TGFb inh 26µM* and TGFb COP inh 58%.
Screening Cc1ccc(NC(=O)Nc2nnc(-c3ccncc3)s2)cc1C returned TGFb SMAD3 inh 7.9µM*, HT1080NT lethal -19%, ATXN viability inactive, ATXN2 expr inh -34%, HT1080 IDH1KD tx -2%, HepG2 tox-1 -44%, TGFb CAGA inh 9.2µM*, HepG2 tox-2 inconclusive, CCL64 TGFb inh inconclusive and TGFb COP inh 27%.
Screening CCOc1ccc(C(=O)NC(=S)Nc2cccc(NC(=O)c3ccco3)c2)cc1[N+](=O)[O-] returned TGFb SMAD3 inh 8.9µM*, HT1080NT lethal -13%, ATXN viability inactive, ATXN2 expr inh -27%, HT1080 IDH1KD tx -2%, HepG2 tox-1 -17%, TGFb CAGA inh 8.2µM*, HepG2 tox-2 -23%, CCL64 TGFb inh inconclusive and TGFb COP inh -7%.
Screening CCOC(=O)Cn1nc(-c2ccc(Cl)cc2)ccc1=O returned TGFb SMAD3 inh 24%, HT1080NT lethal 0%, ATXN viability inactive, ATXN2 expr inh 3%, HT1080 IDH1KD tx -20% and HepG2 tox-1 -2%.
`CCOc1cc(/C=N/Nc2nc3ccccc3[nH]2)cc(Br)c1OCC(=O)N(C)C` gave TGFb SMAD3 inh 8.9µM*, HT1080NT lethal inconclusive, ATXN viability inconclusive, ATXN2 expr inh inconclusive, HT1080 IDH1KD tx inconclusive, HepG2 tox-1 18%, TGFb CAGA inh 12µM*, HepG2 tox-2 inconclusive, CCL64 TGFb inh inconclusive and TGFb COP inh 20%.
`COc1cc(-c2cc3nc(NCCN(C)C)ccn3n2)cc(OC)c1OC` gave TGFb SMAD3 inh 8%, HT1080NT lethal -3%, ATXN viability inactive, ATXN2 expr inh 16%, HT1080 IDH1KD tx -4% and HepG2 tox-1 -27%.
For O=C1CC[C@@H](C(=O)NCC2Cc3cc(Cl)cc(-c4ccc5[nH]ccc5c4)c3O2)N1 (stereo partly specified) the results were ATXN viability inactive.
Screening Cc1[nH]n(-c2ccccc2)c(=O)c1/C=N/n1c(C)nc2ccccc2c1=O returned TGFb SMAD3 inh 1%, HT1080NT lethal -5%, ATXN viability inactive, ATXN2 expr inh -13%, HT1080 IDH1KD tx -8% and HepG2 tox-1 -37%.
For CCOc1ccc(Cl)cc1-c1cc(C(=O)NCc2cc(C(F)(F)F)cc(C(F)(F)F)c2)[nH]n1 the results were TGFb SMAD3 inh 16µM*, HT1080NT lethal inconclusive, ATXN viability inconclusive, ATXN2 expr inh inconclusive, HT1080 IDH1KD tx inconclusive, HepG2 tox-1 -22%, TGFb CAGA inh 16µM*, HepG2 tox-2 inconclusive, CCL64 TGFb inh inconclusive and TGFb COP inh 21%.
Screening Nc1ccc(C(=O)N/N=C/c2cn(Cc3ccc(F)cc3)c3ccccc23)cc1 returned TGFb SMAD3 inh 7.9µM*, HT1080NT lethal -17%, ATXN viability inactive, ATXN2 expr inh -8%, HT1080 IDH1KD tx -25%, HepG2 tox-1 -13%, TGFb CAGA inh 5.8µM*, HepG2 tox-2 2.1µM*, CCL64 TGFb inh -1% and TGFb COP inh 20%.

Screens as filed in PubChem.
